The values below come from PubChem BioAssay (Tox21).

Assay [1] is described as follows: qHTS assay to identify small molecule antagonists of the estrogen related receptor signaling pathway with the pleiotropic PPARgamma coactivator (PGC) from Tox21 10K library - cell viability counter screen (AID 1224840; active means well fitted cell-killing curve with a large enough effect in the repeat runs, not every such curve was filed as active; further: nearly all actives have a fitted effect of over 40% in size; further: potency means the concentration at half of the fitted maximal effect). Put shortly:
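Here the PGC/ERR cells serve as a cytotoxicity control: they are exposed to compounds for 17.5 hours at 37 C, and live-cell signal is quantified using CellTiter-Fluor fluorescence.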

Assay [2] can be described thus: qHTS assay to identify small molecule antagonists of the estrogen related receptor signaling pathway with the pleiotropic PPARgamma coactivator (PGC) from Tox21 10K library (AID 1224841; call rule not given here; further: actives are mostly falling curves and most rising ones were filed inactive; nearly all actives have a fitted effect of over 50% in size; further: potency means the concentration at half of the fitted maximal effect). Put shortly:
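Each well held 2,000 PGC/ERR cells, pre-incubated six hours (37 C, 5% CO2). Test substances in DMSO were added by pin tool and left for 18 h at 37 C before luciferase detection by One-Glo.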

Assay [3] is described as follows: qHTS assay to identify small molecule agonists of the estrogen related receptor signaling pathway with the pleiotropic PPARgamma coactivator (PGC) from Tox21 10K library (AID 1224842; active means well fitted curve in the direction sought with a large enough effect in the repeat runs; an effect the other way counts as inactive or inconclusive; further: nearly all actives have a fitted effect of over 15% in size). Put shortly: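 PGC/ERR reporter cell line, 2,000 cells per well, incubated 6 h at 37 C before 23 nL compound in DMSO was added. After 18 h at 37 C, One-Glo luminescence read following 30 min at room temperature.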

For assay [4], the target named is Thyrotropin receptor (Homo sapiens) (UniProt P16473). Nature of the assay: qHTS assay to identify small molecule agonists of the thyroid stimulating hormone receptor (TSHR) signaling pathway (AID 1224843). Further: nearly all actives have a fitted effect of over 45% in size. Further: potency means the concentration at half of the fitted maximal effect. Put shortly: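 Steps: seed 800 TSHR-HEK293 cells per well; add test compound and hold 30 min at ambient temperature; dispense cAMP-d2 then anti-cAMP cryptate; incubate 1 h at ambient; measure fluorescence intensity.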
Chain of Thyrotropin receptor (Homo sapiens) (P16473 whole entry, looked up): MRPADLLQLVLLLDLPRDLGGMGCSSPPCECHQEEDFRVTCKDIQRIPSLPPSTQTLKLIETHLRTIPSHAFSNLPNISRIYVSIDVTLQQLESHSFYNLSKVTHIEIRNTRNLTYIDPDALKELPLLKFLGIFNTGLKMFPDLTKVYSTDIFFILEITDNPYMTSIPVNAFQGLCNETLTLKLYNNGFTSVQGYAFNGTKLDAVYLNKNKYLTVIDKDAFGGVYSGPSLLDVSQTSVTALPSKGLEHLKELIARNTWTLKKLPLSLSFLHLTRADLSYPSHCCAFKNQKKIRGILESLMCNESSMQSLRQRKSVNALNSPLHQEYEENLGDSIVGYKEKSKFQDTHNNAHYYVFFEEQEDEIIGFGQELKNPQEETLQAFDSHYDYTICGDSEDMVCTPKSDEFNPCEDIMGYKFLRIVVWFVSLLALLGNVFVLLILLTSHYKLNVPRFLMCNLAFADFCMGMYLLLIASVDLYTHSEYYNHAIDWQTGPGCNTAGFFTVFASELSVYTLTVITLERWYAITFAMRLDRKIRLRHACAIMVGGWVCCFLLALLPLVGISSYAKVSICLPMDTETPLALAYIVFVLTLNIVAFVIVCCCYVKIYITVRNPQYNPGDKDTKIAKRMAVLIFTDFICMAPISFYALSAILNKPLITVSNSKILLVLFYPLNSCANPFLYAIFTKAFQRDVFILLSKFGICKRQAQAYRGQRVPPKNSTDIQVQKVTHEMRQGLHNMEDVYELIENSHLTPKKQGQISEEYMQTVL

A short description of assay [5]: qHTS assay to identify small molecule agonists of the hypoxia (HIF-1) signaling pathway - cell viability counter screen (AID 1224844). Further: nearly all actives have a fitted effect of over 50% in size. Further: potency means the concentration at half of the fitted maximal effect. An outline of the steps:
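Multiplexed with the HRE beta-lactamase assay, this viability read used CellTiter-Glo luminescence (30 min, RT) on HRE-bla ME-180 cells treated 17 hrs with compounds in 0.5% dialyzed FBS medium.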

Assay [6] can be described thus: qHTS assay to identify small molecule agonists of H2AX (AID 1224845; active means well fitted activation curve with a large enough effect in the signal ratio in the repeat runs, not every such curve was filed as active; the % refers to the signal ratio; further: potency means the concentration at half of the fitted maximal effect). An outline of the steps: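 Wild-type CHO-K1 cells, plated overnight, exposed 3hr at 37C to 15 concentrations (0.76% DMSO final). Lysed, then HTRF anti-pH2AX (S139) cryptate and anti-H2AX-d2 antibodies, 24 hr room temperature; 665/620 nm emission read.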
A short description of assay [7]: qHTS assay to identify small molecule agonists of the hypoxia (HIF-1) signaling pathway (AID 1224846; active means well fitted activation curve with a large enough effect in the signal ratio in the repeat runs, not every such curve was filed as active; the % refers to the signal ratio). Put shortly:
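Hypoxia-pathway activation was scored as increased beta-lactamase from an HRE-controlled reporter in ME-180 cells; plated at 2,000 cells per well with 0.5% dialyzed FBS, they were exposed 17 hrs to compounds and then given CCF4-AM.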

A short description of assay [8]: qHTS assay to identify small molecule agonists of H2AX - cell viability counter screen (AID 1224847). Further: nearly all actives have a fitted effect of over 30% in size. Further: potency means the concentration at half of the fitted maximal effect. On activity change, negative = cytotoxicity: top concentration of the series differs between compounds. Put shortly:
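Read-out: CellTiter-Glo luminescence, 30 min RT. Cells: wild-type CHO-K1, 1000/well, 10% FBS, plated overnight at 37C. Treatment: 15 concentrations, 3 hr, 37C, 0.76% DMSO.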

Assay [9] has as its target Nuclear receptor subfamily 1 group I member 3 (Homo sapiens) (UniProt Q14994). Nature of the assay: qHTS assay to identify small molecule antagonists of the constitutive androstane receptor (CAR) signaling pathway (AID 1224838; active means well fitted curve in the direction sought with a large enough effect in the repeat runs; an effect the other way counts as inactive or inconclusive;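 further: HepG2 cells stably expressing hCAR with CYP2B6 luciferase reporter stimulated by CITCO; nearly all actives have a fitted effect of over 40% in size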). An outline of the steps:
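Reporter luminescence was quantified after 24 h exposure of hCAR/CYP2B6-2.2kb double-stable HepG2 cells to compounds at 15 concentrations in the presence of 50 nM CITCO final.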

Assay [10] shares this target. Nature of the assay: qHTS assay to identify small molecule agonists of the constitutive androstane receptor (CAR) signaling pathway (AID 1224839; active means well fitted curve in the direction sought with a large enough effect in the repeat runs; an effect the other way counts as inactive or inconclusive;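 further: HepG2 cells stably carrying human CAR and a CYP2B6 luciferase reporter; series mostly up to about 92 µM; nearly all actives have a fitted effect of over 15% in size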). An outline of the steps: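 In this screen, CAR-driven CYP2B6 promoter activity is measured by luminescence in HepG2-CYP2B6-hCAR cells after 24 h with test compounds and 0.75 uM PK11195 (final concentration).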

The structures appear in SMILES notation. Several values for one entry are separate records, joined by “and”; a condition that tells them apart may be missing. Equal values may be shown once. Records with an inconclusive call do not appear. Where a structure was tested more than once in an assay, its records may differ in their call. Activity calls are given as the source filed them. Unless noted, the call rests on the fitted dose curve.
On the % scale 0 is the no-effect control and ±100 the full control effect.

Chain of Nuclear receptor subfamily 1 group I member 3 (Homo sapiens) (Q14994 whole entry, looked up): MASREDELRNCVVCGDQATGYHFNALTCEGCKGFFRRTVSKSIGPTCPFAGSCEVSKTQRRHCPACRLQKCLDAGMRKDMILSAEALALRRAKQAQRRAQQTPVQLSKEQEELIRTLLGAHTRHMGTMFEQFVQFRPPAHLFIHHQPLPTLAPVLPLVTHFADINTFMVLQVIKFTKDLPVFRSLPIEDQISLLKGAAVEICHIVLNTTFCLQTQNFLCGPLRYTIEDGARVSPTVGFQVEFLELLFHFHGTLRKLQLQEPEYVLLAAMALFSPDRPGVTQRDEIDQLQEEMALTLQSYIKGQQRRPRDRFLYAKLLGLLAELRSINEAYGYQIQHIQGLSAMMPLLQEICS

With `CCCCCCCCCCCCCCCO`, the Potency entry in [1], in assay [4], in [5], in assay [6] and in assay [8] was “inactive” in each case. In addition, in assay [2], the Potency is 69.1 µM (active) and inactive. Further, the compound was classed as inactive in [3] and in [7].
For the compound `OCc1cccnc1`, the Potency result in assay [1], in [5], in assay [6] and in [8] was “inactive” in each case.
Regarding `Nc1cc([N+](=O)[O-])ccc1O`, the Potency entry in assay [9], in [10], in [2], in [4] and in assay [8] was “inactive” each time. Also, the outcome in assay [3] and in assay [7] was inactive.
For the compound `CC(c1cc2ccccc2s1)N(O)C(N)=O` (configuration not stated), the Potency entry in [1], in assay [5], in assay [6] and in assay [8] was “inactive” each time. Further, the compound was classed as inactive in [7].
`COc1cc(Cc2cnc(N)nc2N)cc(OC)c1OC`: the Potency result in [1], in [4], in assay [5], in [6] and in [8] was “inactive” throughout.
As to `COc1ccc2cc([C@H](C)C(=O)O)ccc2c1`, the Potency result in assay [9], in assay [1], in [4], in assay [5], in assay [6] and in assay [8] was “inactive” throughout.
With `CN(C)CCC(c1ccc(Cl)cc1)c1ccccn1` (configuration not stated), the Potency result in [1], in assay [4], in assay [5], in assay [6] and in assay [8] was “inactive” throughout.
On to `COc1ccc(Nc2ccccc2)c(C)c1`, for which the Potency entry in [1], in assay [2], in assay [4], in [5] and in assay [6] was “inactive” each time. Further, the result in [3] and in assay [7] was inactive. The Potency result in assay [8] is “inactive and 101 µM (active)”.
As for `c1c[nH]cn1`, the Potency entry in assay [1], in [6] and in assay [8] was “inactive” in each case. Further, the outcome in assay [7] was inactive.
`CCCCC(CC)COC(=O)CS` (configuration not stated): the Potency result in assay [1], in assay [2], in assay [4], in assay [6] and in [8] was “inactive” in each case. The compound was classed as inactive in assay [3] and in [7].
Take `CCCCCCCCCCCCCCO`: the Potency result in [1], in [4], in [5], in assay [6] and in assay [8] was “inactive” in each case. Also, the compound was classed as inactive in assay [7].
With `OCCOCCN1CCN(C2=Nc3ccccc3Sc3ccccc32)CC1`, the Potency entry in assay [1], in [4], in [6] and in assay [8] was “inactive” each time. In addition, the call in assay [7] was inactive.
Consider `CC(C)(C)[C@@H](O)[C@@H](Cc1ccc(Cl)cc1)n1cncn1`, for which the Potency entry in [1], in [4], in [6] and in [8] was “inactive” in each case. In addition, in [7], the compound was classed as inactive.
For the compound `CCCCC(CC)COC(=O)C(C#N)=C(c1ccccc1)c1ccccc1` (configuration not stated), the Potency result in [1], in assay [2], in assay [4], in [5], in assay [6] and in [8] was “inactive” in each case. In addition, the compound was classed as inactive in assay [3] and in assay [7].
Turning to `c1ccc2scnc2c1`, the Potency entry in assay [1], in [4], in assay [6] and in assay [8] was “inactive” each time. Further, the compound was called inactive in assay [7].
For `O=S1(=O)CC=CC1`, the Potency result in assay [1], in assay [4], in assay [6] and in assay [8] was “inactive” each time. For the same compound, in assay [7], the compound was classed as inactive.
Turning to `CCc1cccc(C)c1N`, the Potency entry in assay [1], in [2], in assay [4], in assay [5], in assay [6] and in [8] was “inactive” in each case. For the same compound, the outcome in [3] and in [7] was inactive.
For the compound `C#C[C@]1(O)CC[C@H]2[C@@H]3CCC4=CC(=O)CC[C@@H]4[C@H]3CC[C@@]21C`, the Potency result in assay [10], in [1], in assay [4], in assay [5] and in assay [8] was “inactive” each time. Besides, the Potency in assay [6] is 28.4 µM (active) and 19.6 µM (active).
Turning to `Cc1ccc2oc(=O)ccc2c1`, the Potency entry in assay [9], in [1], in assay [4], in assay [5], in assay [6] and in [8] was “inactive” each time. Besides, in assay [7], the call was inactive.
Take `O=C(O)c1cc(C(=O)O)cc(S(=O)(=O)O)c1`: the Potency result in [1], in assay [4], in assay [5], in assay [6] and in [8] was “inactive” throughout. In [7], the result was inactive.
As for `Nc1ccccc1[N+](=O)[O-]`, the Potency result in assay [1], in [2], in [4], in [5], in assay [6] and in assay [8] was “inactive” in each case. In addition, the outcome in assay [3] and in assay [7] was inactive.
For `Cc1ccc(S(N)(=O)=O)cc1`, the Potency result in [1], in [4], in assay [5], in [6] and in assay [8] was “inactive” in each case. In addition, the result in assay [7] was inactive.
Take `CCCCCCCCCC`: the Potency entry in assay [1], in assay [4], in [5], in assay [6] and in assay [8] was “inactive” throughout. For the same compound, the compound was called inactive in [7].
In the case of `CC(=O)CC(=O)Nc1ccccc1`, the Potency result in assay [1], in assay [5], in assay [6] and in assay [8] was “inactive” in each case. The Potency in [4] was 19.3 µM (active) and inactive. The compound was classed as inactive in assay [7].
Take `Cc1cnc(C(=O)NCCc2ccc(S(=O)(=O)NC(=O)NC3CCCCC3)cc2)cn1`: the Potency result in assay [1], in [4], in assay [5] and in [8] was “inactive” each time.
With `C=CCOC(=O)c1ccccc1C(=O)OCC=C`, the Potency result in assay [1], in assay [4], in assay [5], in assay [6] and in assay [8] was “inactive” throughout. For the same compound, the compound was called inactive in assay [7].
For the compound `O=C(O)[C@H](O)[C@@H](O)[C@H](O)[C@H](O)CO`, the Potency result in assay [1], in [5], in [6] and in [8] was “inactive” throughout. In [7], the call was inactive.
With `C=C(C)C(=O)O[C@H]1C[C@@H]2CC[C@@]1(C)C2(C)C`, the Potency is 13.6 µM (active) and inactive in assay [1]; 60.8 µM (active) and inactive in [2]; 1.94 µM (active) and inactive in [5]; 2.24 µM (active) and inactive in assay [6]. Besides, the outcome in [3] and in assay [7] was inactive. Also, the Potency result in [4] and in assay [8] was “inactive” each time.
In the case of `O=C(O)c1ccc2c(c1)C(=O)OC2=O`, the Potency entry in assay [1], in assay [4], in assay [6] and in assay [8] was “inactive” throughout. For the same compound, the compound was called inactive in [7].
Consider `FC(F)(F)c1ccc(Cl)c(Cl)c1`, for which the Potency result in assay [1], in assay [4], in assay [5], in assay [6] and in [8] was “inactive” throughout. Besides, the compound was called inactive in assay [7].
Regarding `CC(C)CC(=O)CC(C)C`, the Potency result in [1], in [2], in assay [5], in [6] and in assay [8] was “inactive” in each case. Further, the call in assay [3] and in assay [7] was inactive.
For the compound `CCN(CC)CCCC(C)Nc1ccnc2cc(Cl)ccc12` (configuration not stated), the viability change, negative = cytotoxic in assay [1] is -1.36% [at 8.39 µM] (inactive) and -20.9% [at 19 µM] (inactive). Besides, the activity change, negative = cytotoxicity in assay [5] was -3.66% [at 15.8 µM] (inactive); in assay [8], 0.575% [at 14 µM] (inactive) and -2.97% [at 31.6 µM] (inactive). Further, the activation (H2AX phosphorylation) in assay [6] was 3.5% [at 14 µM] (inactive) and -4.76% [at 31.6 µM] (inactive).
Regarding `O=P(OC(CCl)CCl)(OC(CCl)CCl)OC(CCl)CCl`, the Potency result in assay [1] and in [8] was “inactive” throughout. The Potency in assay [2] is 54.2 µM (active) and 54.5 µM (active). In addition, the result in assay [3] and in assay [7] was inactive.
As to `Cc1cc(C)c(C)cc1C`, the Potency result in assay [1], in assay [4], in assay [5], in assay [6] and in [8] was “inactive” in each case. In assay [7], the compound was classed as inactive.
On to `O=S(=O)(O)c1ccc2ccccc2c1`, for which the Potency entry in [1], in [4], in assay [6] and in assay [8] was “inactive” throughout. In assay [7], the compound was called inactive.
As for `CC(O)COCC(C)O` (configuration not stated), the Potency entry in [1], in assay [4], in assay [6] and in assay [8] was “inactive” throughout. In addition, the compound was called inactive in [7].
